# TRHR enhancer – allosterically enhances the human TRH receptor; P34981; TRHR cells, fluo-8 calcium fluorescence, EC20 TRH enhancement; enhancement, % at 2 µM; 360,000 tested, 0.66% active; AID 493056; in the data active = enhancement above about 30%
# Target sequence (P34981 whole entry, looked up): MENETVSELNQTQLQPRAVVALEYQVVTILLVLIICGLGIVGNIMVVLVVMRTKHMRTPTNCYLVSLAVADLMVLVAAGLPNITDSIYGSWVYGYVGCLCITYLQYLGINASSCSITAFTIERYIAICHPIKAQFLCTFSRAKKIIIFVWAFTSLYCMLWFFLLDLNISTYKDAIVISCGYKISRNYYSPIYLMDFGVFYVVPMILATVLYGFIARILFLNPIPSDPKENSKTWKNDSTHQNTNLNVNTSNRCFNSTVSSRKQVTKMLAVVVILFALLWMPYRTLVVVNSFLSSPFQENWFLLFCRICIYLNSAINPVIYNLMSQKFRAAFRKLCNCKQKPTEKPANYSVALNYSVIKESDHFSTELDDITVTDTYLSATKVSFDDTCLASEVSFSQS
#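 TRHR-expressing cells loaded with fluo-8 calcium dye were read kinetically (ex 480/em 530) during compound addition, then stimulated with an EC20 of TRH (10 nM final). Enhancement of the Gq-mediated intracellular calcium response was scored.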
# D1 agonist – activates the human D1 dopamine receptor; P21728; AID 504660; 360,000 tested, 1% active; activation, % at 2 µM; HEK293 T-REx D1 cells, calcium flux, agonist mode
#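 Inducible HEK293 T-REx D1 cells, force-coupled to calcium signalling, were plated at 4000 cells/well with tetracycline and held overnight at 30 C. After no-wash calcium dye loading, compound-evoked calcium rise over 180 s flagged agonists.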
# D1 antag – human D1 dopamine receptor antagonism; P21728; HEK293 TREx D1 cells, calcium flux, dopamine EC80; hits give low values; activity change, negative = inhibition, % at 10 µM; 360,000 tested, 3.2% active; AID 504652; in the data active = activity change below about -30%
#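 Using tetracycline-induced force-coupled D1 Hek293 cells and a calcium dye, signals were followed for 180 s after compound, then for 180 s after EC80 dopamine, to detect inhibitors.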
# D1 PAM – enhances dopamine response at the human D1 receptor; P21728; HEK293 TREx D1 cells, calcium flux, dopamine EC20 potentiation; potentiation, % at 10 µM; 360,000 tested, 0.036% active; in the data active = potentiation above about 30%
# TRHR agonist – TRH receptor (human) agonism; P34981; TRHR cells, calcium flux fluo-8, FDSS agonist mode; activation, % at 2 µM; 360,000 tested, 0.18% active; AID 493084
#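 Agonist-mode FDSS calcium read (Ex 480/Em 530, 1 s cycles) in 1536-well TRHR cells with fluo-8 dye, after 10-cycle baseline and 23 nL compound addition; TRH at EC20 (10 nM final) added afterwards for the enhancer phase.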
# A number is an active result; 0 = inactive; - = not tested or not shown; ! = not confirmed by another sample. In the library only some 4.7% were active in any assay of this set; here they are far more common. Cut-off read from the data, not from the text of the source, unless noted: active = activation above about 30%; inactive = the rest.
SMILES,TRHR enhancer,D1 agonist,D1 antag,D1 PAM,TRHR agonist
S=C(NCc1ccccc1)NCc1ccccc1,0,0,-52,0,0
Cc1ccc(NC(=O)C(OC(=O)c2ccc(O)cc2)c2ccccc2)cc1Cl (configuration not stated),0,0,-41,0,0
COc1ccc(NC(=O)C2CCN(Cc3cnn(-c4ccccc4)c3-n3cccc3)CC2)cc1OC,0,35,-34,0,0
CCN1CCN(S(=O)(=O)c2ccc(OC)c(NC(=O)c3ccccc3)c2)CC1,0,0,-48.1,0,0
CCS(=O)(=O)c1ncc(N(Cc2ccccc2)Cc2ccco2)c(C(=O)Nc2ccc(C)c(C)c2)n1,0,0,0,0,0
CCOC(=O)N1CCc2c(sc3c2c(=O)n(Cc2ccccc2)c(=O)n3Cc2c(F)cccc2Cl)C1,0,0,0,0,0
Cc1cc(=O)n2nc(N3CCCC(C(=O)NC4CCCCC4C)C3)sc2n1 (configuration not stated),0,0,0,0,0
COc1ccc(C(=O)NC(=S)Nc2cccc(S(=O)(=O)N3CCOCC3)c2)cc1,0,0,0,0,0
O=C(CSC1=Nc2ccccc2C2=NC(Cc3ccccc3)C(=O)N12)Nc1cccc(Cl)c1 (configuration not stated),0,0,0,0,0
CCOC(=O)CSc1nnc(CNC(=O)c2ccc(S(=O)(=O)N3CCCC3)cc2)n1C,0,53.6,0,0,0
COc1cc(/C=C2\SC(=S)N(C(C(=O)O)c3ccccc3)C2=O)ccc1O (configuration not stated),0,82.2,0,0,50.0
Cc1ccc(N(C)C(=O)c2sc3nc4n(c(=O)c3c2C)CCCC4)cc1C,0,0,0,0,0
COc1cc(NS(=O)(=O)c2ccc(NC(=S)NC(=O)C3CCCC3)cc2)nc(OC)n1,0,0,-35,0,0
COC(=O)c1ccc(CSc2nc3ccc(S(N)(=O)=O)cc3[nH]2)cc1,36.3,0,0,0,0
Cc1ccc2nc(/C(C#N)=C\c3cc(O)ccc3[N+](=O)[O-])[nH]c2c1,0,0,0,0,0
CCN(CC)S(=O)(=O)c1cc(C(=O)Nc2ccccc2C(=O)O)ccc1OC,39,0,0,0,0
CCOC(=O)C(Cc1ccccc1)C(=O)Nc1cccc(C)c1 (configuration not stated),31.1,0,0,0,0
COc1ccc(CNC(=O)CCC(=O)N2CC3CCCN3c3ccccc32)cc1 (configuration not stated),0,0,0,0,0
Cc1ccc(OCCNCc2ccccc2)c(C)c1,0,0,0,0,0
COc1ccc2nc(C)cc(NCc3ccc(F)cc3)c2c1,0,85,0,0,0
COc1ccc(C(=O)N[C@H](C(=O)NCc2ccc(C)cc2)C(C)C)cc1,0,0,0,0,0
O=C(NCCS(=O)(=O)N1CCN(c2ccc(F)cc2)CC1)c1ccco1,0,0,-42,0,0
Cc1cccc(C(=O)NCC(c2cccs2)S(=O)(=O)c2cccs2)c1 (configuration not stated),0,0,-,0,0
COc1ccc(Cl)cc1NC(=O)CCN1C(=O)C2C3CCC(C3)C2C1=O (configuration not stated),0,0,0,0,0
CCc1ccc2oc(C(=O)Nc3nonc3CC)c(C)c2c1,0,0,-37.6!,0,0
SMILES,TRHR enhancer,D1 agonist,D1 antag,D1 PAM,TRHR agonist
Cc1oc(-c2ccccc2F)nc1Cn1c(SCc2ccccc2F)nc2ccncc21,0,0,0,0,0
O=C(COC(=O)C1CCN(c2ccc(C(F)(F)F)cn2)CC1)c1ccc(F)cc1,0,43.2,-34.7,0,0
NS(=O)(=O)c1ccc(NC(=S)N2CCN(c3ccccc3Cl)CC2)cc1,0,0,-40,0,0
CCc1noc(C)c1C(=O)Oc1ccc(N(C)S(=O)(=O)c2ccccc2)cc1,0,36,0,0,0
Cc1[nH]n(-c2ccc([N+](=O)[O-])cc2)c(=O)c1C=NCCc1c[nH]c2ccccc12,0,0,-36,0,0
Cc1ccc(S(=O)(=O)N(C)C)cc1NC(=S)NC(C)CCCC(C)C (configuration not stated),0,0,0,0,0
COc1ccc(OCC(=O)OCC(=O)NC2CC2)cc1,0,0,0,0,0
